From ChEMBL document CHEMBL1157539, “Thousands of chemical starting points for antimalarial lead identification” (Nature, 2010)

Test system: Plasmodium falciparum
Test: GSK_TCMDC: Inhibition of Plasmodium falciparum 3D7 in whole red blood cells, using parasite LDH activity as an index of growth. Test compounds present at 2uM
Format: functional

Row | Compound | Inhibition [%]
1 | O=C(/C=C/c1cc(F)cc(C(F)(F)F)c1)N1CCC(CN2CCC(c3c[nH]c4ccccc34)CC2)CC1 | 100
2 | COc1ccc2[nH]cc(C3=CCN(Cc4ccccc4)CC3)c2c1 | 90
3 | COc1ccc(C=CC(=O)NC2CCC(CN3CCC(c4c[nH]c5ccccc45)CC3)CC2)cc1 (centres undefined) | 100
4 | C=CCOc1ccccc1CNCC(O)c1cccc(C(F)(F)F)c1 (centres undefined) | 99
5 | C#CCN1CCC2=C(C1)c1c(O)cc(C(C)CCCc3ccc(F)cc3)cc1OC2(C)C (centres undefined) | 98
6 | COc1coc(C(=O)NC2CCN(CC3(c4ccc(Cl)cc4)CCC3)CC2)c1OC | 96
7 | Cl.Fc1ccc2[nH]cc(CCN3CCC(CNCc4ccccc4)CC3)c2c1 | 100
8 | CC(=O)C1(c2ccccc2)CCN(CCC2(c3ccc(Cl)c(Cl)c3)CN(C(=O)Nc3cccc(C(F)(F)F)c3)CCO2)CC1 (centres undefined) | 95
9 | CC(NC(C)(C)C)C(O)c1ccc(Cl)c(C(F)(F)F)c1.Cl (centres undefined) | 97
10 | O=C(NCc1ccccc1)c1nn(CCCN2CCC3(CC2)C(=O)NCN3c2ccccc2)cc1-c1ccc(Cl)c(Cl)c1 | 88
11 | COc1cc(C=CC(=O)N2CCC(CN3CCC(c4c[nH]c5ccccc45)CC3)CC2)ccc1O | 82
12 | COc1cc(NCCCNC(=O)c2cn(Cc3ccccc3)c3ccccc23)nc2ccccc12 | 100
13 | COc1ccc(N(c2nc(-c3cc(Cl)ccc3Cl)cs2)C2CCNCC2)cc1.O=C(O)C(F)(F)F | 91
14 | COc1ccc(CCNCc2ccc3nc(N)cc(C)c3c2)cc1 | 100
